# In ChEMBL document CHEMBL3988442, “University of Dundee, Small-Polar-MMV Screening Library” (2021):
# For part of these data: Measured potencies and affinities stand elsewhere.
# How the values were obtained:
# Parameters in all cases: scale not given: direction of the effect not stated beside the values
# [1] = molecular target: Protein translocase subunit SecA (Escherichia coli (strain K12)) (UniProt P10408); assay: Assay to Identify E. coli SecA ATPase Inhibitors; assay type: functional; settings: 30 µM
# [2] = molecular target: T1, Ubiquitin-activating enzyme e1, putative (Leishmania donovani (strain BPK282A1)) (UniProt E9BSI1); assay: Leishmania donovani Ubiquitin Activating Enzyme (LdE1); assay type: functional; settings: 30 µM
# T1 sequence (whole entry): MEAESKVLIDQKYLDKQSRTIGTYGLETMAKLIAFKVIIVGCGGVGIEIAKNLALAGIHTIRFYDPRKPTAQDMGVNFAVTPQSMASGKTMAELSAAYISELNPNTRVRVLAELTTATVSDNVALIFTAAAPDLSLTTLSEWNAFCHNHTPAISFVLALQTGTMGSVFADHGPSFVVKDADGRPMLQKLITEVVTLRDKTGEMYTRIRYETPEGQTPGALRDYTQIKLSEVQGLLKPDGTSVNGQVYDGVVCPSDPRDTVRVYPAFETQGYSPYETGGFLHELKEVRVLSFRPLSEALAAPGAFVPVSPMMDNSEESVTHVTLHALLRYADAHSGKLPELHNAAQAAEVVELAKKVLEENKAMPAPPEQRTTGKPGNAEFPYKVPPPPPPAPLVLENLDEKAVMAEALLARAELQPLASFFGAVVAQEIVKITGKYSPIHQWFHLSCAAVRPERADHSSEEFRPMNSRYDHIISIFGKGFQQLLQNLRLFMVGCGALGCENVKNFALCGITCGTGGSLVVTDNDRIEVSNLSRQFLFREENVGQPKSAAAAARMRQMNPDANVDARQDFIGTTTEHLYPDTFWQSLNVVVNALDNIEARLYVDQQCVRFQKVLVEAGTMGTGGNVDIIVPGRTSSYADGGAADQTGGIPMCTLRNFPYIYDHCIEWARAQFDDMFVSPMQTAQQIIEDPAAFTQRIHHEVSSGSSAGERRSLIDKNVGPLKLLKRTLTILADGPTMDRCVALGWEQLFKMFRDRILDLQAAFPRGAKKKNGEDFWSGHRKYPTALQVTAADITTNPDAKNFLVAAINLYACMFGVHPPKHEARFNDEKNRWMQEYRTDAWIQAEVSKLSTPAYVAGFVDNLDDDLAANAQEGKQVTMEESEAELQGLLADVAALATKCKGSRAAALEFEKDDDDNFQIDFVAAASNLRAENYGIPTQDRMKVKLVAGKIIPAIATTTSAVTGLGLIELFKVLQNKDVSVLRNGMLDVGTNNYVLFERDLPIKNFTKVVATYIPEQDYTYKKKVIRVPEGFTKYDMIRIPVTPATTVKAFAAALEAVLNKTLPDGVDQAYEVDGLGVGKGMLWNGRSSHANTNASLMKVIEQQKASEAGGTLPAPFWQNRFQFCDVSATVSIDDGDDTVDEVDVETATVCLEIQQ
# [3] = molecular target: AMP-activated protein kinase, AMPK (Homo sapiens) (UniProt P54646+O43741+P54619+Q9UGJ0+Q9Y478+Q13131+Q9UGI9); assay: AMP-dependent Kinase enzyme assay. An in vitro enzyme assay that detects ADP turnover that is directly proportional to AMPK activity. This uses naive AMPK that is activated during the assay with MK-8722; assay type: functional; settings: 30 µM
# [4] = molecular target: Sialic acid-binding Ig-like lectin 9 (Homo sapiens) (UniProt Q9Y336); assay: Hs-Siglec9 ALPHAscreen SOP 20170721; settings: 10 µM
# Trypanosoma cruzi = assay: Trypanosoma cruzi phosphomannomutase and mannose-1-phosphate guanylyltransferase assay; assay type: functional; settings: 10 µM
# [5] = molecular target: T2, Arginase-2, mitochondrial (Homo sapiens) (UniProt P78540); assay: in vitro enzyme assay to detect the production of urea directly proportional to the activity of Arginase II; assay type: functional; settings: 33.3 µM; note: in the data most compounds retested in dose-response had high values
# T2 sequence (whole entry): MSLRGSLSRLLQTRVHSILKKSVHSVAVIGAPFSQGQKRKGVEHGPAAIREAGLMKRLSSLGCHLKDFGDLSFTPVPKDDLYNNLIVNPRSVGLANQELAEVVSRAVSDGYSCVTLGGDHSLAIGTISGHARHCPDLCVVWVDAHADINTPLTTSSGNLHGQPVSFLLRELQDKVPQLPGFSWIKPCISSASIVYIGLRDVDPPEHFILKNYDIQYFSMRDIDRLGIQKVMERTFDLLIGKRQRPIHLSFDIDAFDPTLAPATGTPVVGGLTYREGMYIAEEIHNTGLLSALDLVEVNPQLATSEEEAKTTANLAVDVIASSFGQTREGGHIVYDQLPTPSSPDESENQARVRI
# [6] = molecular target: T3, Proteasome subunit beta (Trypanosoma cruzi) (UniProt O96673); assay: Trypanosoma cruzi proteasome chymotrypsin-like activity (TcProtChymo) assay.; note: in the data most compounds retested in dose-response had high values; assay type: functional; settings: 9.37 µM
# T3 sequence (whole entry): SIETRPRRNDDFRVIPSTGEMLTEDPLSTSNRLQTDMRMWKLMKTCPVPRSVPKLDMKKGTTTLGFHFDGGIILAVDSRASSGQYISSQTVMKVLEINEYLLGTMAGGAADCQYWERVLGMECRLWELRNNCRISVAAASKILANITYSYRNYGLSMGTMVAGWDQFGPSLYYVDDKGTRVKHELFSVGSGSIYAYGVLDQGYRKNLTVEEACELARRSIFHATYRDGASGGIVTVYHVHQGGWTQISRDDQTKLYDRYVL
# Homo sapiens = species on record: Homo sapiens; assay: To identify inhibition of the IFN signalling (Jak-Stat) pathway via expression of an eGFP reporter gene under the control of an IFN-stimulated response element (ISRE) containing MxA promoter.; assay type: functional; settings: 30 µM
# [7] = molecular target: T4, Tyrosyl-tRNA synthetase, putative (Trypanosoma cruzi (strain CL Brener)) (UniProt Q4DSP6); assay: Trypanosoma cruzi tyrosyl tRNA synthetase (TcYRS) _High Tyrosine SOP; assay type: functional; settings: 30 µM; note: in the data most compounds retested in dose-response had high values
# T4 sequence (whole entry): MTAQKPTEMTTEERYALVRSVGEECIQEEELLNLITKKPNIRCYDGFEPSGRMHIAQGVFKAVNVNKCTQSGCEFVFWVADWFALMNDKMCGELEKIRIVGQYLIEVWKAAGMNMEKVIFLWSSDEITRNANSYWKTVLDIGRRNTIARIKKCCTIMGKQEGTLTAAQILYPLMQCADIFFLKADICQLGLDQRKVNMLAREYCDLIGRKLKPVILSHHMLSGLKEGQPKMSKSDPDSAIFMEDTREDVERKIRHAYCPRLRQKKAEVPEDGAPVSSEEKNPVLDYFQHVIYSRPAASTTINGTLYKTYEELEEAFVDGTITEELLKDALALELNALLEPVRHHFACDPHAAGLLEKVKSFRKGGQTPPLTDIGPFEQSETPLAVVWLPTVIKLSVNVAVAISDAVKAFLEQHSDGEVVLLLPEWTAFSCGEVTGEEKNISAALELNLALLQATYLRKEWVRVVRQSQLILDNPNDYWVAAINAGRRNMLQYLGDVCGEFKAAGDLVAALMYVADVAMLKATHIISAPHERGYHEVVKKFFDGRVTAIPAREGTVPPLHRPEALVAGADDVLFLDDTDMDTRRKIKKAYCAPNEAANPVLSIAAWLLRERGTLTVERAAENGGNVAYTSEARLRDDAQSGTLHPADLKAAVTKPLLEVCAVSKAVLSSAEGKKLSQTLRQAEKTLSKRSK
# [8] = molecular target: T4, Tyrosyl-tRNA synthetase, putative (Trypanosoma cruzi (strain CL Brener)); assay: Trypanosoma cruzi tyrosyl tRNA synthetase (TcYRS) SOP; assay type: functional; settings: 30 µM
# [9] = molecular target: Chromo domain-containing protein 1 (Saccharomyces cerevisiae (strain ATCC 204508 / S288c) (Baker's yeast)) (UniProt P32657); assay: ScCHD-1 Enzyme Inhibition Assay; assay type: functional; settings: 30 µM; note: in the data most compounds retested in dose-response had high values
# Chain of Chromo domain-containing protein 1 (Saccharomyces cerevisiae (strain ATCC 204508 / S288c) (Baker's yeast)) (P32657 whole entry, the tested form may be a part): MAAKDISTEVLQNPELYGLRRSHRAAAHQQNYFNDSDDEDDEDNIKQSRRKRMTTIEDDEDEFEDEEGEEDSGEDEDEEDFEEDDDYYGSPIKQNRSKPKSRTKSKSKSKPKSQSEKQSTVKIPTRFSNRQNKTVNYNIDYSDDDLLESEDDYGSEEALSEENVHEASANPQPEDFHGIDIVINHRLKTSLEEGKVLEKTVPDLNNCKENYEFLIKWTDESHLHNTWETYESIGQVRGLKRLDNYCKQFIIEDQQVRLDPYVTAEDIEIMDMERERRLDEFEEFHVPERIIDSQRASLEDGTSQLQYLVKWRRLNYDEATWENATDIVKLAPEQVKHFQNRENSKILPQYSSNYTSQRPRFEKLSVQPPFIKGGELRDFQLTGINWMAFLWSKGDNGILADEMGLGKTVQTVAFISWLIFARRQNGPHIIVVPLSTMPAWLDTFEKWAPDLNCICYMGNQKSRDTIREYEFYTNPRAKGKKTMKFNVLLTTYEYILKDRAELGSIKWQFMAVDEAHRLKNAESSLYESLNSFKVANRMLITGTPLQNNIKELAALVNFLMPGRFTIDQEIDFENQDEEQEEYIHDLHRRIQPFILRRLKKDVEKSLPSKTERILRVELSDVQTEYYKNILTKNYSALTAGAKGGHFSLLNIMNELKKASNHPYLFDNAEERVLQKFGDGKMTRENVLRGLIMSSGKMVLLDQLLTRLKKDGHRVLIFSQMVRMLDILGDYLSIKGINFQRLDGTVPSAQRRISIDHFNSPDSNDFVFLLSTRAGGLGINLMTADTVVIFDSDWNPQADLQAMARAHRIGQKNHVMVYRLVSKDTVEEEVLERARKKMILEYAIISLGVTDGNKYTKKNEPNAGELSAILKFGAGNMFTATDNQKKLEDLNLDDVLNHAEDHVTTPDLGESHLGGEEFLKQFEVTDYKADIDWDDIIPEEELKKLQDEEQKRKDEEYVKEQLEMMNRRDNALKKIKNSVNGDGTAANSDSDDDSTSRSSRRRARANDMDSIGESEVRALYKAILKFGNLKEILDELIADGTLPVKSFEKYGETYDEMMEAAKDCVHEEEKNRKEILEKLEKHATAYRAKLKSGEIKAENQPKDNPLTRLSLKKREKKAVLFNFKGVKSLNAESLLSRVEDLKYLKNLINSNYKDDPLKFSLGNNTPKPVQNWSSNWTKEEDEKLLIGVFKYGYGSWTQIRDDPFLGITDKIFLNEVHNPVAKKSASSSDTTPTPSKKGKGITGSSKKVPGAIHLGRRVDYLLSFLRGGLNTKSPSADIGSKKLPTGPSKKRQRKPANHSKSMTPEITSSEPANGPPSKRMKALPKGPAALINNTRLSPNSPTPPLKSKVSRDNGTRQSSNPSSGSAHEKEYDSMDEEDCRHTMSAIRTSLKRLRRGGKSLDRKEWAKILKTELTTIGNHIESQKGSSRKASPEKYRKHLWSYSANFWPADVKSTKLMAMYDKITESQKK
# Chain of Protein translocase subunit SecA (Escherichia coli (strain K12)) (P10408 whole entry): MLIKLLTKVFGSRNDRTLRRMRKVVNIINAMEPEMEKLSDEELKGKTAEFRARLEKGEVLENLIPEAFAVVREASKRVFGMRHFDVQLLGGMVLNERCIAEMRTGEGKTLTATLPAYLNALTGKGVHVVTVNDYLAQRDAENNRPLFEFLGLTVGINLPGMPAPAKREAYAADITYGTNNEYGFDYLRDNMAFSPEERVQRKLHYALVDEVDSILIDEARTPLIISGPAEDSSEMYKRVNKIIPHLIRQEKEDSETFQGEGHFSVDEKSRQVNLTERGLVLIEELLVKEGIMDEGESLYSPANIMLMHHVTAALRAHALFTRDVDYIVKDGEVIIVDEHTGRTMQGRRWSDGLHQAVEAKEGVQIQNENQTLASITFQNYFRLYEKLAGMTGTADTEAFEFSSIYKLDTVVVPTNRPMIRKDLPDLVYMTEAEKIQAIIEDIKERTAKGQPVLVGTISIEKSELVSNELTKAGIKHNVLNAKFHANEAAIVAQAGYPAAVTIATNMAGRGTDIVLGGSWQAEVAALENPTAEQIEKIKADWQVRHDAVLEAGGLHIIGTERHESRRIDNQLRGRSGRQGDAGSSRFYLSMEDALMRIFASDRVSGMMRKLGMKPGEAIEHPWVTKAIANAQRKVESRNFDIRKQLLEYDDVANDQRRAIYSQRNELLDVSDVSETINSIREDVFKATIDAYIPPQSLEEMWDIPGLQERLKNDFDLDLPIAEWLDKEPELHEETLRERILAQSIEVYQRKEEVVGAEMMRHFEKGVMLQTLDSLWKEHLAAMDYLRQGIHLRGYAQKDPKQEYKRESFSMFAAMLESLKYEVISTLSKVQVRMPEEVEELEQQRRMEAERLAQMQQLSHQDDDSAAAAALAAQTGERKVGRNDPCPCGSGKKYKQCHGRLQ
# Chain of Sialic acid-binding Ig-like lectin 9 (Homo sapiens) (Q9Y336 whole entry): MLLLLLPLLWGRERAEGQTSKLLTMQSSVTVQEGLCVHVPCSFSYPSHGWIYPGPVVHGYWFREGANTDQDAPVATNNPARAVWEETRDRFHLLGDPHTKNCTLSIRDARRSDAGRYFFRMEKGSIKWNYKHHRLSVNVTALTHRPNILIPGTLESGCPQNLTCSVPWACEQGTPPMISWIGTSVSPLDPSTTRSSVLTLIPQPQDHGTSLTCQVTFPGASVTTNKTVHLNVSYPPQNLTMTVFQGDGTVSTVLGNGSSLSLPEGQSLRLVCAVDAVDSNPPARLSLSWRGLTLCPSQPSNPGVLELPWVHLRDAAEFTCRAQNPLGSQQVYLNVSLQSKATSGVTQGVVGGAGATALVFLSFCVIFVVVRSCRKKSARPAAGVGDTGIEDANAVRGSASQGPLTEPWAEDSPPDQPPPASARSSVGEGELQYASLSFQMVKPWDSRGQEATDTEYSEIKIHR
Compound,Percent Effect [1] [%],Percent Effect [2] [%],Percent Effect [3] [%],Percent Effect [4] [%],Percent Effect (Trypanosoma cruzi) [%],Percent Effect [5] [%],Percent Effect [6] [%],Percent Effect (Homo sapiens) [%],Percent Effect [7] [%],Percent Effect [8] [%],Percent Effect [9] [%]
CC(C)N1CCOCC2(CN(Cc3ccco3)CCO2)C1 (stereo unspecified),-0.00842,-5.48,2.81,4.65,-2.58,2.4,13.8,3.21,2.08,8.64,0.188
Cc1ccc(C(O)CNC(=O)NCc2nc(C)cs2)cc1 (stereo unspecified),-1.18,5.41,2.46,3.69,-6.56,1.43,12.9,5.94,2.65,12.2,-3.85
O=C(c1ccccc1N1CCOCC1)N1CCCC(n2cccn2)C1 (stereo unspecified),-5.13,2.7,-10.8,3.15,-1.98,-0.802,3.06,12.4,5.42,13.6,-3.66
CN(C)C(=O)N1C[C@@H]2COC[C@]2(CNS(C)(=O)=O)C1,-1.78,-2.7,5.5,5.41,-1.27,2.87,16.8,-0.0949,0,-5.13,3.04
Cc1nn(C)c(C)c1-c1cncc(C2CCN(S(C)(=O)=O)CC2)n1,0.332,-2.67,22.7,4.44,-1.77,2.1,-3.96,25.6,3.19,3.85,0.849
Cc1nc(C)c2c(n1)CCN(C(=O)CC1CC1)CC2,3.82,10.8,4.71,-10.8,-5.57,2.87,21.2,10.2,3.24,12.8,-3.91
